Assay outcomes (PubChem)
POLB inh: qHTS Assay for Inhibitors of DNA Polymerase Beta; Pol beta primer extension/strand displacement, fluorescence kinetic; actives 1.3% (n = 340,000); P06746; AID 485314, 2010; Potency, µM (highest dose often 114 µM), for inactives: at the top dose activity change, negative = inhibition, most hits filed as inhibitors; also: % is scaled to controls: 0 for no effect and ±100 for the full control effect
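Reaction started by 50 nM substrate onto compound-treated Pol beta (10 nM, 15 min preincubation, room temperature); plates read at 0 min and 10 min. Normalized concentration-effect data fitted by four-parameter Hill equation.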
Pol kappa inh: qHTS for Inhibitors of Polymerase Kappa | purified Pol kappa, fluorescent DNA synthesis assay, 10 min | actives 0.53% (n = 400,000) | AID 588579, 2011 | Potency, µM (titrated, usually from 107 µM), inactives show at the highest dose activity, negative = inhibition, usual class: inhibitors; also: % is scaled to controls: 0 for no effect and ±100 for the full control effect
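Fluorescent qHTS in 1536-well format: enzyme (10 nM) and compound sat 15 min at room temperature before 50 nM substrate (final) was added. Signal taken at 0 and 10 min; no-enzyme buffer wells were negative controls.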
POLI inh: qHTS for Inhibitors of Polymerase Iota; DNA polymerase iota (Homo sapiens), Q9UNA4; Pol iota fluorescent replication assay, 10 min; Potency, µM (highest dose often 115 µM), for the others: at the highest dose activity, negative = inhibition, usual class: inhibitors; actives 1% (n = 390,000)
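Fluorescent replication assay read twice, at 0 min and 10 min after adding 50 nM (final) substrate. Enzyme (10 nM) and compounds were first incubated 15 min at room temperature; enzyme-free buffer wells were negative controls.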
TDP1 inh: qHTS Assay for Inhibitors of Tyrosyl-DNA Phosphodiesterase (TDP1) | recombinant TDP1, AlphaScreen DNA substrate cleavage | AID 485290, 2010 | Potency, µM (titrated, usually from 130 µM), for the others: at the top dose activity change, negative = inhibition, most hits filed as inhibitors | actives 0.28% (n = 350,000); also: % is scaled to controls: 0 for no effect and ±100 for the full control effect; nearly all actives have a fitted effect of over 40% in size
Target sequence (Q9NUW8 whole entry, looked up): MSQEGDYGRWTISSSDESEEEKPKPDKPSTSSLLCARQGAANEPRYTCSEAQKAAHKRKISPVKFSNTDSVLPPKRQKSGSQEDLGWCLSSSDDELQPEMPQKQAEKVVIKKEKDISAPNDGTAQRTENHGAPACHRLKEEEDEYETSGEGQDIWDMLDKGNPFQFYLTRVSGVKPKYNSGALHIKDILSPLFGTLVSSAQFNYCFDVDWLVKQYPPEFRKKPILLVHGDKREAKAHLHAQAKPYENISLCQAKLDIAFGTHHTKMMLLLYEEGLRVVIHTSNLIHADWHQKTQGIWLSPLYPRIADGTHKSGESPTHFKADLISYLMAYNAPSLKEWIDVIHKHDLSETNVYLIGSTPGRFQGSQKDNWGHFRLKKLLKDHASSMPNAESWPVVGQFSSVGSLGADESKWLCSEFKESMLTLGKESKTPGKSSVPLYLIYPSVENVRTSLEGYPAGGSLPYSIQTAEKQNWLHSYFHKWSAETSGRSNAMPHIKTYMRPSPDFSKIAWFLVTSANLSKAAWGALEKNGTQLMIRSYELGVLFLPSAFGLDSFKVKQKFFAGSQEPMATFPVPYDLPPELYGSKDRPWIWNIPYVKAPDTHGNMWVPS
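Tdp1 1 nM final; 15 min RT w/ cpd; substrate 15 nM, 5 min; beads 10 ug/ml, 10 min; AlphaScreen read. Neg ctrl: no enzyme.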
Pol eta inh: qHTS for Inhibitors of Polymerase Eta; AID 588591, 2011; DNA polymerase eta (Homo sapiens), Q9Y253; actives 1.2% (n = 390,000); Potency, µM (highest dose often 114 µM), inactives show at the top dose activity change, negative = inhibition, most hits filed as inhibitors; recombinant Pol eta, fluorescent DNA replication assay; also: % is scaled to controls: 0 for no effect and ±100 for the full control effect
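Pol eta at 10 nM preincubated with compounds 15 min at room temperature; reaction started with fluorescent substrate (50 nM final) and read kinetically at 0 and 10 min.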
FEN1 inh: qHTS Assay for the Inhibitors of Human Flap endonuclease 1 (FEN1); P39748; Recombinant FEN1 flap cleavage, fluorescence, 15 min; Potency, µM (titrated, usually from 114 µM), for the others: top-dose activity change, negative = inhibition, most hits filed as inhibitors; actives 0.35% (n = 390,000); also: % is scaled to controls: 0 for no effect and ±100 for the full control effect; nearly all actives have a fitted effect of over 65% in size
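Recombinant FEN1 (10 nM) was preincubated with pin-transferred compounds for 15 min at room temperature, then flap DNA substrate (50 nM final) was added. Plates were read at 0 and 15 min, and normalized concentration–response data were fitted to a four-parameter Hill equation.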
Numbers without * were called inactive; ? = inconclusive; . = no result shown; [ ] = remark or other dose. Most compounds without a hit are left out; they make up all but 2.4% or so of the library. Calls follow the shape of the dose curve; as a rule, active = well fitted curve in the direction sought with a large enough effect; inconclusive = small, poorly fitted or top-dose-only effect, or another doubt; inactive = no such curve, though single readings can be large; an effect the other way counts as inactive or inconclusive. Potency is read from the fitted curve at half-maximal effect.

SMILES	POLB inh	Pol kappa inh	POLI inh	TDP1 inh	Pol eta inh	FEN1 inh
CC1(C)C=Cc2c(c3c(c4c(=O)c(-c5ccc(O)cc5)coc24)OC(C)(C)CC3)O1	11.2µM*	-8.9%	3.5%	7.2%	-14.1%	-3.8%
O=C(N/N=C/c1ccco1)c1cc(-c2ccc(Cl)s2)[nH]n1	?	-29.5%	?	2.6%	-8.5%	-15.5%
CC(=O)NC1=CC(=O)c2nonc2C1=O	.	?	-84.4%	.	.	-53.3%
Cc1ccc2cc3cc(C(=O)NCc4ccco4)oc3nc2c1	79.4µM*	?	?	.	?	-23.5%
CN(C)c1ccc(/C=C/c2nc3ccccc3o2)cc1	.	-12.1%	-17.5%	.	.	-17.6%
CCN(Cc1cccc(S(=O)(=O)O)c1)c1ccc(C(=C2C=CC(=[N+](CC)Cc3cccc(S(=O)(=O)O)c3)C=C2)c2ccccc2S(=O)(=O)[O-])cc1	.	7.94µM*	?	.	.	31.6µM*
OC[C@@H]1O[C@@H](Oc2ccc(O)cc2)[C@H](O)[C@@H](O)[C@@H]1O	.	17.7%[60.1 µM]	.	3.0%	.	.
O=C1NC(=O)C(=Cc2ccco2)S1	.	-20.5%	?	.	-13.3%	-22.2%
CS(=O)(=O)N1CCC2(CC1)CN(c1ccc(-c3ccccc3)cc1)C2	.	-10.9%[60.1 µM]	.	.	.	.
COc1cc(C=c2c3ccccc3n3c2cc(-c2ccccc2)[n+]3C)cc(OC)c1OC	.	-6.0%	?	.	-12.1%	?
Cc1ccc(S(=O)(=O)Nc2ccc(O)c(Sc3ncn[nH]3)c2)cc1	-1.8%	-1.2%	18.3%	-2.5%	-18.2%	-9.3%
CCCn1cc(S(=O)(=O)CC(=O)Nc2ccc(OCC)cc2)c2ccccc21	89.1µM*	-9.1%	14.8%	-1.1%	-7.6%	-4.5%
CC(C)(C)OC(=O)Cc1nnc(-c2nc3ccccc3[nH]2)s1	.	.	.	-3.3%	.	.
CN(C)CCNC(=O)c1cccc2ccc(-c3ccc(-c4ccccc4)cc3)nc12	.	-16.1%	-29.0%	.	-10.9%	?
CC1=CC(c2ccccc2)n2nc(N3C(=O)c4ccccc4C3=O)nc2N1 (configuration not stated)	-15.6%	44.7µM*	6.8%	5.5%	-19.4%	0.5%
Cc1cc(Br)ccc1NC(=O)COC(=O)c1ccccc1OCC(=O)N(C)C	.	8.6%	31.5%	.	.	-0.7%
O=C(O)C1C2C=CC(C2)C1C(=O)NCCc1ccncc1 (configuration not stated)	50.1µM*	-18.6%	-12.8%	.	?	4.2%
CCOC(=O)c1cc(=O)n2[nH]c(-c3ccc(C)cc3)cc2n1	-10.4%	-17.8%	-2.5%	7.1%	-12.1%	-5.1%
COc1ccccc1N1CCN(C(=O)CCS(=O)(=O)c2cc(Br)cc3c2N(C(=O)C2CC2)CC3)CC1	-21.0%	-4.9%	-2.7%	5.0%	-12.9%	-3.9%
COc1ccc(NC(=O)c2ccco2)cc1NC(=O)COc1ccc(Cl)cc1C	?	-10.8%	-4.5%	0.0%	79.4µM*	-8.6%
CC(C)c1ccc(S(=O)(=O)/N=C2/C=C(Sc3ncn[nH]3)C(=O)c3ccccc32)cc1	22.4µM*	79.4µM*	3.55µM*	6.5%	12.6µM*	79.4µM*
COc1cc(-c2nc(S(=O)(=O)c3ccc(Br)cc3)c(N3CCOCC3)o2)cc(OC)c1OC	4.0%	-10.7%[60.1 µM]	12.8%	6.6%	-7.1%	0.6%
O=C(Nc1ccc2ccccc2c1)C(=O)C1C(=O)Nc2ccccc21 (configuration not stated)	-12.2%	.	.	8.2%	.	.
O=C(NC(Cc1ccccc1)C(=O)O)/C(=C\c1ccco1)NC(=O)c1ccc(Br)cc1 (configuration not stated)	-21.6%	50.1µM*	20µM*	-2.9%	?	3.2%
O=C(COC(=O)c1ccc(Br)o1)Nc1ncc(Cl)cc1Cl	?	-42.2%	?	-2.5%	?	-7.8%
SMILES	POLB inh	Pol kappa inh	POLI inh	TDP1 inh	Pol eta inh	FEN1 inh
COc1cc(/C=N/NC(=O)COc2ccc(-n3cnnn3)cc2)ccc1OCC(N)=O	15.8µM*	?	?	-7.7%	-9.1%	9.3%
Cc1cnc(NC(=O)CSc2nnc(Cc3ccccc3)o2)s1	-0.7%	-7.4%	70.8µM*	-9.1%	-9.9%	0.1%
CCn1cc(C(=O)Nc2ncccc2O)c(=O)c2cc(F)c(N3CCN(C(=O)c4ccco4)CC3)cc21	-19.6%	-28.7%	70.8µM*	-7.2%	-2.2%	-3.3%
COc1ccc(C2=NOC3(CC(=O)N(c4ccc(F)cc4)C3=O)C2)c(OC)c1 (configuration not stated)	-10.3%	?	-18.5%	-1.3%	-3.9%	-3.7%
C=CCn1c(SCC(=O)NC2CCCC2)nc2scc(-c3ccco3)c2c1=O	25.1µM*	?	?	-12.9%	15.8µM*	-2.0%
CN1C(=O)/C(=C/c2ccc(OCc3ccc(C(=O)O)cc3)c(Cl)c2)NC1=S	35.5µM*	-2.2%	72.3%	.	?	-27.2%
OC[C@H]1NC[C@@H](O)[C@@H](O)[C@@H]1O	.	-18.2%[60.1 µM]	.	7.5%	.	.
O=C(c1cc(C(F)(F)F)cc(C(F)(F)F)c1)N1CCC2(CCN(Cc3ccncc3)CC2)CC1	.	-6.2%[60.1 µM]	.	.	.	.
COc1ccccc1-c1nn2c(-c3cc(-c4ccccc4)n[nH]3)nnc2s1	.	8.3%	-1.4%	1.3%	.	4.6%
CC1CCCC(C)N1C(=O)COC(=O)c1ccc(S(=O)(=O)N(C)c2ccccc2)cc1 (configuration not stated)	.	-16.6%	8.4%	-6.6%	-9.9%	-26.5%
Cc1nc(N=Nc2cc(S(=O)(=O)O)ccc2S(=O)(=O)O)c(COP(=O)(O)O)c(C=O)c1O	.	2µM*	.	5.01µM*	.	.
CCCN(C(=O)Cc1c(C(=O)O)[nH]c2ccc(Cl)cc12)c1ccc(OCC)cc1	50.1µM*	-6.7%	-28.4%	0.0%	-4.9%	11.3%
Cc1ccccc1NC(=O)Cc1nc(COC(=O)c2ccc(S(C)(=O)=O)c([N+](=O)[O-])c2)cs1	.	-9.7%	?	0.2%[56.1 µM]	22.4µM*	7.6%
Cc1ccc2oc(-c3cccc(NC(=O)COc4ccc(Cl)cc4)c3C)nc2c1	.	-6.2%	-23.3%	.	.	6.4%
COc1cc(OC)c(/C=C/c2c3ccccc3cc[n+]2C)c(OC)c1	.	-14.3%	?	.	.	?
